From PubChem BioAssay (NCI) come the findings set out here.

Experiment [1] can be described thus: NCI Yeast Anticancer Drug Screen. Data for the rad50 strain (AID 155).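 Note: 0% = growth of vehicle-only cultures of the same strain.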 Conditions: S. cerevisiae rad50 strain growth inhibition, hits give high values; at 50.0 µM unless noted. The gist of the method: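 Growth of the mutant yeast was measured after compound exposure and referenced to vehicle-treated cultures.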
A short description of experiment [2]: NCI Yeast Anticancer Drug Screen. Data for the mec2-1 strain (AID 157). Conditions: S. cerevisiae mec2-1 strain, hits give high values; at 50.0 µM unless noted. The gist of the method: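 Mutant yeast (mec2-1) grown with compound; growth inhibition relative to vehicle control reported.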
Experiment [3] can be described thus: NCI Yeast Anticancer Drug Screen. Data for the sgs1 mgt1 strain (AID 161).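 Note: 0% = growth of cultures given vehicle only.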 Conditions: S. cerevisiae sgs1 mgt1 strain, hits give high values; at 50.0 µM unless noted. The gist of the method:
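Percent growth inhibition was derived by comparing compound-exposed mutant yeast with vehicle-exposed cultures. The strain carries alterations in DNA damage repair.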

Experiment [4] in a line: NCI Yeast Anticancer Drug Screen. Data for the cln2 rad14 strain (AID 165).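 Note: 0% = growth equal to vehicle treated cultures.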 Conditions: S. cerevisiae cln2 rad14 strain, hits give high values; at 50.0 µM unless noted. In a few lines:
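Readout is yeast growth inhibition versus vehicle-treated controls, using a strain with cln2 and rad14 alterations exposed to compound.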

A short description of experiment [5]: NCI Yeast Anticancer Drug Screen. Data for the bub3 strain (AID 167). Conditions: S. cerevisiae bub3 mutant strain, hits give high values; at 50.0 µM unless noted. In a few lines: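 Whole-cell yeast assay. The mutant strain was incubated with compounds, and growth inhibition was determined by comparison with vehicle-treated cells.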
Experiment [6] can be described thus: NCI Yeast Anticancer Drug Screen. Data for the mlh1 rad18 strain (AID 175). Conditions: S. cerevisiae mlh1 rad18 strain growth inhibition, hits give high values; at 50.0 µM unless noted. In a few lines:
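Genetically defined yeast (DNA repair-deficient) exposed to compounds; growth inhibition determined relative to vehicle.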

Molecules are shown by their SMILES. The panel holds about 79,000 compounds, 15% with a hit somewhere; the sample as a whole holds those more often. Unmarked numbers belong to inactive results. The source made the active and inactive calls. Cut-off read from the data, not from the text of the source: active = growth inhibition above about 70%; inactive = the rest.

As for `CCOC(Nc1cc(Cl)cc(Cl)c1)C(=O)c1ccccc1` (stereo unspecified), the growth inhibition is -1.9% in experiment [1]; -0.7% in experiment [2]; -9.8% in experiment [3]; -3.05% in experiment [4]; 4.05% in experiment [5]; -5.65% in experiment [6].
With `O=S(=O)(N/N=C1\CC2CCC1C2)c1ccccc1` (stereo unspecified), the growth inhibition in experiment [1] was -7.05%; in experiment [2], -16.1%; in experiment [3] it was -16.9%; in experiment [4] it was 27.8%; in experiment [5], 21.4%; in experiment [6], 4.4%.
In the case of `CCCCC(CC)OC(=O)c1ccccc1C` (stereo unspecified), the growth inhibition was -8.05% in experiment [1]; -4.55% in experiment [2]; 0.5% in experiment [3]; -30.9% in experiment [4]; -1.4% in experiment [5]; -23.8% in experiment [6].
With `COc1ccc2cc3n(c(=O)c2c1OC)CCc1cc2c(cc1-3)OCO2`, the growth inhibition in experiment [1] is 11.9%; in experiment [2], -20.7%; in experiment [3], 14.2%; in experiment [4], 25.4%; in experiment [5], 2.8%; in experiment [6], -0.45%.
As for `CC(C)N(C(=O)c1ccc(C(=O)N(c2ccccc2)C(C)C)cc1)c1ccccc1`, the growth inhibition in experiment [1] was -40.5%; in experiment [2] it was -7.45%; in experiment [3], -1.25%; in experiment [4] it was 36%; in experiment [5], -3.45%; in experiment [6] it was 14.4%.
Consider `NNC(=O)CC(=O)NN`, for which the growth inhibition was 6.9% in experiment [1]; 2.05% in experiment [2]; -11.4% in experiment [3]; -10.7% in experiment [4]; 2.95% in experiment [5]; 18.4% in experiment [6].
On to `Cc1cc(C)c(CC(C)C)c(C)c1`, for which the growth inhibition in experiment [1] was 1.85%; in experiment [2], 6.25%; in experiment [3] it was 17.4%; in experiment [4] it was 31.4%; in experiment [5] it was 2.4%; in experiment [6], -2.45%.
On to `O=C1NCC(CCl)O1` (stereo unspecified), for which the growth inhibition was 8.3% in experiment [1]; -12.2% in experiment [2]; -2.15% in experiment [3]; 9.3% in experiment [4]; 18.1% in experiment [5]; 1.9% in experiment [6].
Take `C1=C(c2ccccc2)N(C2CCCCC2)C(c2ccccc2)=CN1Cc1ccccc1`: the growth inhibition in experiment [1] is 45%; in experiment [2], 31.9%; in experiment [3] it was 69.5%; in experiment [4], 42%; in experiment [5], 50.1%; in experiment [6], 70.8% (active).
As for `CC(Sc1nc(N)nc2nc[nH]c12)C(=O)O` (stereo unspecified), the growth inhibition is -15.2% in experiment [1]; -3.55% in experiment [2]; -11.3% in experiment [3]; -23.6% in experiment [4]; 4.15% in experiment [5]; 11% in experiment [6].
In the case of `COc1cc2c(cc1OC)[C@H](c1cc(OC)c3c(c1)OCO3)[C@H]1C(=O)OCC1C2` (stereo partly specified), the growth inhibition in experiment [1] was 11.4%; in experiment [2], -0.1%; in experiment [3], 0.2%; in experiment [4], 4.85%; in experiment [5] it was 30.6%; in experiment [6], 15.4%.
On to `O=C(Nc1ccc(S(=O)(=O)NC2CCCCC2)cc1)Oc1ccccc1C(=O)O`, for which the growth inhibition in experiment [1] is 49%; in experiment [2], -1.65%; in experiment [3], 39.9%; in experiment [4] it was 26.1%; in experiment [5], 16.1%; in experiment [6], 32.1%.
Turning to `Clc1cc2cc3cccc[n+]3cc2cc1Cl`, the growth inhibition in experiment [1] is 54%; in experiment [2] it was 16.1%; in experiment [3], 26.2%; in experiment [4], -22.9%; in experiment [5], 14.6%; in experiment [6] it was 3.7%.
Regarding `Cc1cc(C)nc(/N=C(/N)Nc2ccc(S(=O)(=O)NC(=O)Nc3ccccc3)cc2)n1`, the growth inhibition in experiment [1] is 21.5%; in experiment [2] it was 2.55%; in experiment [3] it was 5.8%; in experiment [4] it was 1.8%; in experiment [5] it was 0%; in experiment [6] it was -4.2%.
Turning to `C=C1CC(COc2ccc3c(C)c(Cl)c(=O)oc3c2)(c2ccccc2)OC1=O` (stereo unspecified), the growth inhibition in experiment [1] was 19%; in experiment [2], 20.4%; in experiment [3], 40%; in experiment [4], 37.5%; in experiment [5], 18.8%; in experiment [6], 37.6%.
As to `O=c1[nH]c2nc3ccccc3c(=O)n2nc1Cc1ccccc1`, the growth inhibition is -15.7% in experiment [1]; -19.6% in experiment [2]; -8.6% in experiment [3]; -2.05% in experiment [4]; -13.3% in experiment [5]; 0.7% in experiment [6].
Take `[N-]=[N+]=Nc1c(C=O)c(=O)n2c3c(cccc13)CCC2`: the growth inhibition in experiment [1] was 17.2%; in experiment [2], 32%; in experiment [3], 29.2%; in experiment [4], 31.2%; in experiment [5] it was 27.7%; in experiment [6] it was 61%.
With `C=C1CC2(OC1=O)c1ccccc1C=Cc1ccccc12`, the growth inhibition in experiment [1] was 26.8%; in experiment [2], 13.4%; in experiment [3], 55.1%; in experiment [4], 48.8%; in experiment [5] it was 47.5%; in experiment [6], 50.4%.
Take `[O-][N+](CCO)(CCO)c1ncnc2nc[nH]c12`: the growth inhibition is -2.35% in experiment [1]; -12.7% in experiment [2]; -0.45% in experiment [3]; -8.9% in experiment [4]; -63.7% in experiment [5]; 18.4% in experiment [6].
Take `O=C(O)CC(CS(=O)O)C(=O)O` (stereo unspecified): the growth inhibition in experiment [1] was -9.65%; in experiment [2] it was -11.2%; in experiment [3], -13.4%; in experiment [4] it was 1.05%; in experiment [5] it was 1.15%; in experiment [6] it was -3.7%.
Take `CC(=O)OC1CC(n2cc(F)c(=O)[nH]c2=O)OC1CO` (stereo unspecified): the growth inhibition is 7.95% in experiment [1]; 12.2% in experiment [2]; -10.4% in experiment [3]; -17% in experiment [4]; -0.45% in experiment [5]; 2.5% in experiment [6].
